According to publication PMC7862700, “An all-to-all approach to the identification of sequence-specific readers for epigenetic DNA modifications on cytosine”:

Key:
Test in all cases: DAPPL (digital affinity profiling via proximity ligation, sequencing); 10 mM Tris-HCl pH 7.5, 50 mM NaCl, 1 mM DTT, 4% glycerol, room temperature, 30 min; GST-TFs on glutathione beads, 16-mer random dsDNA library, 0.1% formaldehyde crosslink after washing; high values mean tight binding
Details in all cases: protein: recombinant; tags: N-terminal GST; dsDNA, one strand shown
ELF1 = ELF1 (Homo sapiens, UniProt P32519 1-619)
ELF1, sequence (P32519 whole entry, the tested form may be a part): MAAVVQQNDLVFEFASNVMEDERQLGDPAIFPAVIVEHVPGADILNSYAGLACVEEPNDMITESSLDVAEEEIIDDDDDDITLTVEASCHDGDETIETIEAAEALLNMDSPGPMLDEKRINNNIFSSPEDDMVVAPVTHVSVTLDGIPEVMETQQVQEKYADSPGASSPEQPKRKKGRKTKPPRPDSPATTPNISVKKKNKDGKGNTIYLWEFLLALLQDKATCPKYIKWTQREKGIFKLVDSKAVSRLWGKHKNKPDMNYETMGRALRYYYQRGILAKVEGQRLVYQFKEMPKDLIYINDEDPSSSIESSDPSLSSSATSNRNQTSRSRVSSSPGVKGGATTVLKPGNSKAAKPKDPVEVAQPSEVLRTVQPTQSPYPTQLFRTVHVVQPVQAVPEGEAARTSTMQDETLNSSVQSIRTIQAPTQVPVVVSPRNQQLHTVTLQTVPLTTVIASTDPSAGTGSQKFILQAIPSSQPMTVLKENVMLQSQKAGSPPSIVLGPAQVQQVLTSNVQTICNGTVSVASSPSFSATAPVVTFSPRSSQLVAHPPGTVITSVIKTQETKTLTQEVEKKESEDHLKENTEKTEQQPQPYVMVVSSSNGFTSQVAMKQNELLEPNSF
Outline: (§1)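 Binding signal is each hexamer's read frequency for a factor divided by its frequency in the tag-only sample. The factors were GST-fused human transcription factors from yeast, captured on glutathione beads, DNA-barcoded and pooled with that sample. Pools were incubated with 200 nmole of a random double-stranded 16-mer DNA library in Tris/NaCl/DTT/glycerol buffer at room temperature for 30 min, then washed, crosslinked with 0.1% formaldehyde, proximity-ligated with BsaI/T4 ligase (1 h, 37 °C), PCR-amplified and sequenced on an Illumina NextSeq500.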

FEV = target: T1, FEV (Homo sapiens, UniProt Q99581 1-238)
T1 sequence: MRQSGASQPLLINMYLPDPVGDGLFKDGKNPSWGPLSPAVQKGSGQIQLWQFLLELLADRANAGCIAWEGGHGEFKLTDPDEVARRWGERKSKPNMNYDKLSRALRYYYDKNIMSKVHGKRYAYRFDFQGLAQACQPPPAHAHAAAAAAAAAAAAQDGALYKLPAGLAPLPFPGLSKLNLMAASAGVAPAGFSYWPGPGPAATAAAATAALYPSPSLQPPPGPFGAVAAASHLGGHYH
Outline: as §1

ETV5 = ETV5 (Homo sapiens, UniProt P41161 1-510)
ETV5, sequence (P41161 whole entry): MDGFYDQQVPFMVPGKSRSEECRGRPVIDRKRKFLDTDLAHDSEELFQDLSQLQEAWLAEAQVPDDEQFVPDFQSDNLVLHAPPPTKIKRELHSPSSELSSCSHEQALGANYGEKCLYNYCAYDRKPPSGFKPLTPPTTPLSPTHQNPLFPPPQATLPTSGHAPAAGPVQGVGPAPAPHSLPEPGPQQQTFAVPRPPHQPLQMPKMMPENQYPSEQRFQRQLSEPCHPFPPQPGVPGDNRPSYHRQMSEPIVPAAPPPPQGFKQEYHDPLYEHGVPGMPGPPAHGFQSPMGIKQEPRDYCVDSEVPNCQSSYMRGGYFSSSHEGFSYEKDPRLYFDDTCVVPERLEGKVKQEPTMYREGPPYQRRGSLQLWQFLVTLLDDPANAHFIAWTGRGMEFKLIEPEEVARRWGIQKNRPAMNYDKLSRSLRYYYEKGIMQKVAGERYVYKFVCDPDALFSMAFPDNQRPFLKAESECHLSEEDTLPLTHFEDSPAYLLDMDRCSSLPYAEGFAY
Outline: as §1

ELF4 = ELF4 (Homo sapiens, UniProt Q99607 1-663)
ELF4, sequence (Q99607 whole entry): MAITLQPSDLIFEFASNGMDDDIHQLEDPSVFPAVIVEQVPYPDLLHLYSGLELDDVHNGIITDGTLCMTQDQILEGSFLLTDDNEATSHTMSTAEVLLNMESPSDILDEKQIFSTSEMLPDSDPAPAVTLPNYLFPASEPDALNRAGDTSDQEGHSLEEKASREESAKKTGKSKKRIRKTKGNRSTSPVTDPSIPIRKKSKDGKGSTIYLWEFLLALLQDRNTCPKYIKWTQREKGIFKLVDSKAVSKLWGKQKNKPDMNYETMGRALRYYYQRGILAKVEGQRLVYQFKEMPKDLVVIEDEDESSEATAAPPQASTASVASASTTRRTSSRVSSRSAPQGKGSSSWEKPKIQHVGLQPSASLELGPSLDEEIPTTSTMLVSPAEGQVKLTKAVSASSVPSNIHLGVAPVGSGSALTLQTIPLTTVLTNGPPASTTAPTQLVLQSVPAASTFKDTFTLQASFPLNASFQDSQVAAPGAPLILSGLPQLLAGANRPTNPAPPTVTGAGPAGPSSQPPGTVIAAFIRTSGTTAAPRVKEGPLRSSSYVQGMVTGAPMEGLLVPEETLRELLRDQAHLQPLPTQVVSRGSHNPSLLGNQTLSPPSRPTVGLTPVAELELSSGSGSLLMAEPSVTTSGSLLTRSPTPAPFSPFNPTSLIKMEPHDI
Outline: as §1

ELK4 = target: T2, ELK4 (Homo sapiens, UniProt P28324-2 1-405)
T2 sequence: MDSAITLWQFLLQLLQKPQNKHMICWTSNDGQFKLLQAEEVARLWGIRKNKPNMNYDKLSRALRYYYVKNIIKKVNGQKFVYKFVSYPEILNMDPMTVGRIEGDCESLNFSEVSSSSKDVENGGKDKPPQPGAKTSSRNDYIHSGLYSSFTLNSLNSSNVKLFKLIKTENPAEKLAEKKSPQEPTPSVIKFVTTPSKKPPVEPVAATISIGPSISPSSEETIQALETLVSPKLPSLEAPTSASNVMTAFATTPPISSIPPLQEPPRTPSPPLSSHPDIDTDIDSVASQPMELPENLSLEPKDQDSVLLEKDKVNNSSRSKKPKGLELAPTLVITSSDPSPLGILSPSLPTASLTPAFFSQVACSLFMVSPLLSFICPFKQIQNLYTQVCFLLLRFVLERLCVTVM
Outline: as §1

ETV3L = target: T3, ETV3L (Homo sapiens, UniProt Q6ZN32 1-361)
T3 sequence: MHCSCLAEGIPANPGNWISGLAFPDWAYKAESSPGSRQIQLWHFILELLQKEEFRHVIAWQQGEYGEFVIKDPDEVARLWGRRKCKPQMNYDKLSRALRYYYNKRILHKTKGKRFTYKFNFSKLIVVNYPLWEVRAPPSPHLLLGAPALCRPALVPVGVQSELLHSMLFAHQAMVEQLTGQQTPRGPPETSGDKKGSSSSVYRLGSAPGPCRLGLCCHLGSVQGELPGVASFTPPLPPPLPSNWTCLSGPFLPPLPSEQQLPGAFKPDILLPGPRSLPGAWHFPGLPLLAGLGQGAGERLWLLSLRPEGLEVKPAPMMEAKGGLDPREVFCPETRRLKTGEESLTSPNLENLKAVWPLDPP
Outline: as §1

ETS2 = target: T4, ETS2 (Homo sapiens, UniProt P15036 1-469)
T4 sequence: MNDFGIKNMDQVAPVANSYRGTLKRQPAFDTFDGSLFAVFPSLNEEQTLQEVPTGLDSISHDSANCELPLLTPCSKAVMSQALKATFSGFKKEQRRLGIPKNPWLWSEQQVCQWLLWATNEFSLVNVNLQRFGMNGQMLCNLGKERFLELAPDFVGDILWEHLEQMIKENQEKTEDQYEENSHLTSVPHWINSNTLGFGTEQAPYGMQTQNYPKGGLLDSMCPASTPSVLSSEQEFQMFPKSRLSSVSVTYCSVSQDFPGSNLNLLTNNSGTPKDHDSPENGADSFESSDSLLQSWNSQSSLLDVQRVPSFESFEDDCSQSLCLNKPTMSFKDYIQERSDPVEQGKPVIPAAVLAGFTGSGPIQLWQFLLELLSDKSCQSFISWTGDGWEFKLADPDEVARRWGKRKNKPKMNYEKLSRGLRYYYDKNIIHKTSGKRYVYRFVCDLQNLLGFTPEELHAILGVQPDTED
Outline: as §1

ETV6 = ETV6 (Homo sapiens, UniProt P41212 1-452)
ETV6, sequence (P41212 whole entry): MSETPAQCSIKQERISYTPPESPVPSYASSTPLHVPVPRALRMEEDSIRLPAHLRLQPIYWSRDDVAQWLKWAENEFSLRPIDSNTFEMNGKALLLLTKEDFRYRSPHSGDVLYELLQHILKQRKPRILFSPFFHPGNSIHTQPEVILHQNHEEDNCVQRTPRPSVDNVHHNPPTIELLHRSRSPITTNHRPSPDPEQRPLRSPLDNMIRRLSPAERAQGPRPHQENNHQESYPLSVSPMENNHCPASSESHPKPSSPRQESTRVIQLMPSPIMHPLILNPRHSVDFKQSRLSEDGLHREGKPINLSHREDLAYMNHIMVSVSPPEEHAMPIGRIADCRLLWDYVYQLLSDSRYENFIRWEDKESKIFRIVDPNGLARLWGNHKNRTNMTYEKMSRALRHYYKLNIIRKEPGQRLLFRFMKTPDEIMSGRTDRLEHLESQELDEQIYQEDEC
Outline: as §1

**Q.** TGGGCA was tested. Which binding signal (ELF1) did it give?
**A.** 1.06 fold enrichment (6-mer frequency, TF over GST control)

**Q.** And the binding signal (FEV)?
**A.** 1.01 fold enrichment (6-mer frequency, TF over GST control)

**Q.** What about the binding signal (ETV5) of the same sequence?
**A.** 1.04 fold enrichment (6-mer frequency, TF over GST control)

**Q.** What about the binding signal (ELF4) of the same sequence?
**A.** 1.04 fold enrichment (6-mer frequency, TF over GST control)

**Q.** What about the binding signal (ELK4) of the same sequence?
**A.** 1.06 fold enrichment (6-mer frequency, TF over GST control)

**Q.** What about the binding signal (ETV3L) of the same sequence?
**A.** 1.04 fold enrichment (6-mer frequency, TF over GST control)

**Q.** What about the binding signal (ETS2) of the same sequence?
**A.** 1.04 fold enrichment (6-mer frequency, TF over GST control)

**Q.** And the binding signal (ETV6)?
**A.** 1.02 fold enrichment (6-mer frequency, TF over GST control)
